Bioassay records from PubChem.
SMN2 splice up: SMN2 splice variant enhancement | actives 2.8% (n = 210,000) | HEK293 SMN2-luciferase splicing reporter, luminescence, 30-36 h | Potency, µM (titrated, usually from 46.1 µM), inactives show at the highest dose activity change, positive = activation, hits mostly activators; also: % of control where 0% means no effect; nearly all actives have a fitted effect of over 55% in size
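HEK293 cells carry an SMN2 minigene-luciferase reporter in which exon 7 inclusion puts luciferase in frame. Cells were seeded at 2000 cells/well, attached for 10-12 hours, then exposed to compounds for 30-36 hours at 37C before ONE-Glo luminescence.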
Rab9 prom act: activators of Rab9 promoter. Huh7 Rab9 promoter-luciferase reporter, luminescence, 24 h. Potency, µM (top dose mostly 9.22 µM), for inactives: at the highest dose activation, negative = inhibition, actives largely listed as activators. actives 2.8% (n = 320,000); also: % of control where 0% means no effect; nearly all actives have a fitted effect of over 60% in size
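Stable Rab9-luc Huh7, 1500 cells/well, 2 h settle; cmpd in DMSO, 24 h, 37 °C/5% CO2; luciferase reagent 10 min RT; luminescence.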
FLuc counter: inhibits or activates purified firefly luciferase, miR-21 counter-screen. purified FLuc, Km substrates, luminescence inhibition. P08659. AID 588342. actives 6.9% (n = 360,000). Potency, µM (highest dose often 57.5 µM), inactives show at the highest dose activity change, negative = inhibition, usual class: inhibitors;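 also: plate controls were vehicle for no effect and reference inhibitor for full effect; nearly all actives have a fitted effect of over 55% in size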
Target sequence (P08659 whole entry, looked up): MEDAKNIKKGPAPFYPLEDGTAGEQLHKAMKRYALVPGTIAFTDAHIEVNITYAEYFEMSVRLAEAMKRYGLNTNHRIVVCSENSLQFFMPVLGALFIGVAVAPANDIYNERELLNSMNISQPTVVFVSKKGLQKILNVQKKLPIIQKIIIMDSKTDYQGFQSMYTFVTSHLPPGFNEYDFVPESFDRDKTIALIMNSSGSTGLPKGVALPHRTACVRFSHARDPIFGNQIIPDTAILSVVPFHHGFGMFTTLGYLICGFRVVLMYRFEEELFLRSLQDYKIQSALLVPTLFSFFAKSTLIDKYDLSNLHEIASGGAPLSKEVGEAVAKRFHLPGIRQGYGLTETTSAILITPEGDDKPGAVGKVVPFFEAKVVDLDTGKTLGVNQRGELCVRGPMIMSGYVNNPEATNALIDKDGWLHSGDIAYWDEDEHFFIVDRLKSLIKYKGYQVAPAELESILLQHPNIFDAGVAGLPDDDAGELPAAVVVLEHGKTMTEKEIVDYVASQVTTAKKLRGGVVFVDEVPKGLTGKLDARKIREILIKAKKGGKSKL
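Purified P. pyralis luciferase (10nM final) with 10uM D-luciferin and 10uM ATP (Km levels) in 50mM Tris acetate pH 7.5, 10mM Mg acetate, 0.01% Tween-20, 0.05% BSA; qHTS 6-point titration, ~60 µM downward; luminescence read.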
ELG1 genotox: induces genotoxicity in HEK293T cells with luciferase-tagged ELG1; actives 1.3% (n = 330,000); Potency, µM (highest dose often 46 µM), for the others: at the top dose activity change, positive = activation, most hits filed as activators; HEK293T ELG1-luciferase reporter, luminescence, 16 h; also: % of control where 0% means no effect; nearly all actives have a fitted effect of over 60% in size
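HEK293T cells expressing luciferase-tagged ELG1 were treated with compound or DMSO for 16 hr at 37°C. Luciferase activity was then read after 30 min with ONE-Glo at room temperature; rising signal flags genetic stress.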
NPC1 prom act: activates the NPC1 promoter; actives 2.4% (n = 320,000); AID 485313; Potency, µM (titrated, usually from 9.22 µM), for the others: at the top dose activation, usual class: activators; Huh7 NPC1 promoter luciferase reporter, 24 h; also: % of control where 0% means no effect; nearly all actives have a fitted effect of over 60% in size
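Compounds in DMSO were transferred onto Huh7 NPC1-luciferase reporter cells pre-incubated 2 h; after 24 h at 37 °C, Amplite reagent was dispensed and luminescence recorded 10 min later.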
uPA surface inh: cell surface uPA generation inhibition; cell surface uPA generation assay, qHTS; Potency, µM (doses to about 38.3 µM), inactives show at the top dose activity change, negative = inhibition, actives largely listed as inhibitors; actives 0.31% (n = 330,000); AID 540303; active = well fitted inhibition curve with a large enough effect; inconclusive = small, poorly fitted or top-dose-only effect; inactive = no such curve, though single readings can be large or run the other way; tested in mouse RAW 264.7 cells; also: % is scaled to controls: 0 for no effect and ±100 for the full control effect; nearly all actives have a fitted effect of over 55% in size
Active calls of the source: *; ? = inconclusive; nt = no result shown; [ ] = dose if it differs, or a comment. An excerpt weighted towards active compounds, which were near 7.3% of everything screened. Unless noted, calls follow the shape of the dose curve; as a rule, active = well fitted curve in the direction sought with a large enough effect; inconclusive = small, poorly fitted or top-dose-only effect, or another doubt; inactive = no such curve, though single readings can be large; an effect the other way counts as inactive or inconclusive. Potency is read from the fitted curve at half-maximal effect.

SMILES	SMN2 splice up	Rab9 prom act	FLuc counter	ELG1 genotox	NPC1 prom act	uPA surface inh
COc1ccc(C#Cc2ccc3c(=O)c4ccccc4n(C)c3c2)cc1	nt	-1%	-17%	-4%	-2%	14%
CN1CCN(CCc2nc3cc(NC(=O)c4ccco4)ccc3n2C)CC1	nt	1%	4%	2%	-3%	-1%
O=C(O)c1cccc(C(=O)O)c1S(=O)Cc1ccccc1 (centres undefined)	-14%[9.22 µM]	nt	nt	nt	nt	nt
COc1ccc(Cn2c(SCc3ccc(C(=O)NCc4ccc(C)cc4)cc3)nc3cccnc32)cc1	-17%	nt	?	nt	nt	nt
O=[N+]([O-])c1ccccc1C=NNC(=S)NN=Cc1ccccc1[N+](=O)[O-]	nt	nt	nt	nt	nt	-10%
CCOc1ccccc1NC(=O)CSc1ncc(S(=O)(=O)c2ccc(C)c(C)c2)c(N)n1	nt	nt	2%	nt	nt	nt
Cn1c2cc([N+](=O)[O-])sc2c2cnn(Cc3ccccc3F)c(=O)c21	nt	-11%	?	nt	-16%	nt
CCN(c1ccc(OC)cc1)S(=O)(=O)c1c(C(=O)N2CCCCCC2)c(C)n(C)c1C	nt	nt	-2%	nt	nt	nt
Cc1ccc(-c2nc3ncccc3o2)cc1NC(=O)c1cc2ccccc2o1	2%	-5%	-8%	0%	-1%	1%
Cc1ccc(N/N=C2\CC(=O)c3ccccc32)cc1Cl	nt	16%	9.5µM*	?	2%	nt
NS(=O)(=O)c1cccc(NC(=O)c2cccc(Oc3ccccc3)c2)c1	nt	6%	11µM*	4%	6%	0%
Nc1c(O)ccc2c1C(=O)c1ccccc1C2=O	29%	2%	17µM*	10%	14%	-2%
COc1ccc(C2(N3CCN(c4cccc(C)c4C)CC3)C(=O)c3ccccc3C2=O)cc1	-5%	nt	4%	nt	nt	nt
CC(=O)Nc1c(C(=O)c2ccccc2)oc2ccccc12	nt	5%	4%	0%	1%	-4%
Fc1ccc(F)c(C2=NNC(=Nc3ccccc3F)SC2)c1	-22%	30%	12µM*	?	?	-5%
O=C(/C=C/c1c(F)cccc1Cl)c1ccc(O)cc1	nt	0%	11µM*	4%	0%	?
COc1ccc(CCc2nnc(CCC(=O)NCCc3ncccc3C)o2)cc1	11%	-2%	-16%	5%	0%	15%
Cc1ccc(-c2nc(NC(=O)CSc3nnc(C)s3)ns2)cc1	6%	-7%	19µM*	3%	8%	-18%
CCc1cc(C(=O)Nc2ncccc2O)sc1C	nt	2.5µM*	1.3µM*	0.33µM*	1.1µM*	24%
Cc1ccc(NC(=S)N2CCCC2)cc1	25%	29%	?	11%	22%	-12%
COc1ccc2ccccc2c1CN(C)Cc1ccccc1	nt	-1%	-2%	-9%	-2%	-27%
Cc1c(C(=O)N2CCC(C)CC2)c(S(=O)(=O)Nc2ccc(OC(F)(F)F)cc2)c(C)n1C	nt	nt	-15%	nt	nt	nt
Cc1ccc(NC(=O)c2cc(-c3ccc(C)o3)nc3ccccc23)cc1	10%	9%	?	5%	1%	-5%
O=C(N/N=C/c1ccoc1)c1ccc([N+](=O)[O-])cc1	nt	1%	21µM*	7%	4%	3%
O=Cc1c[nH]c2ccc(NC(=O)OCc3ccccc3)cc12	nt	nt	nt	nt	nt	3%
SMILES	SMN2 splice up	Rab9 prom act	FLuc counter	ELG1 genotox	NPC1 prom act	uPA surface inh
Oc1csc(Cc2nc(-c3ccc(-c4ccccc4)cc3)cs2)n1	4%	?	?	11%	?	1%
COCCN=C1NN=C(c2cc(C)n(CC3CCCO3)c2C)CS1 (centres undefined)	-16%	?	?	12%	28%	4%
Cc1cc(C(=O)Nc2ccc(C)c(S(=O)(=O)N3CCOCC3)c2)c(C)o1	-6%	-3%	-16%	0%	1%	-6%
CCN1CCOC(=O)C1CC(=O)Nc1cc(Cl)ccc1C (centres undefined)	4%	nt	1%	nt	nt	nt
Cc1oc2c(CN3CCCC3)c(O)ccc2c(=O)c1-c1ccc(Br)cc1	-7%	-7%	-1%	1%	2%	0%
O=C(CCSc1ccccc1)N1CCCC1	11µM*	2.8µM*	17µM*	?	2.5µM*	-9%
O=C(CC(=O)c1ccccc1)Nc1ccc(Cl)cc1	nt	?	15µM*	13%	?	-4%
O=[N+]([O-])c1ccc(/C=N\N2CCN(c3ccc(Cl)cc3)CC2)cc1	0%	2%	-3%	-4%	-2%	10%
CC(Sc1nnc(NC2CCCCC2)s1)C(=O)Nc1ccc2c(c1)C(=O)c1ccccc1C2=O (centres undefined)	10µM*	?	?	4%	?	-6%
Brc1csc(C=Nc2ccc3c(c2)OCCOCCOCCOCCO3)c1	-4%	0%	3%	2%	-2%	-5%
O=C(NCCC1CCCCN1S(=O)(=O)c1ccc(Cl)cc1)C(=O)NCCN1CCOCC1 (centres undefined)	nt	-1%	3%	-2%	-2%	?
Cc1[nH]n(-c2ccccc2)c(=O)c1/C=C1\C=NN=C1c1ccccc1	nt	0%	12µM*	12%	-1%	9%
O=C(c1ccc(COc2ccc(F)cc2)o1)n1cccn1	3%	-3%	24µM*	2%	0%	1%
COc1cc(N=Nc2ccc3ccccc3c2)ccc1O	nt	?	5.4µM*	12µM*	3.2µM*	3.2µM*
COc1cc(OC)c(NC(=O)CCCn2nc(C)c3sc4ccccc4c3c2=O)cc1Cl	nt	nt	13µM*	nt	nt	nt
Cc1ccc(S(=O)(=O)N2CCOCC2)cc1C(=O)N1CCN(S(=O)(=O)c2ccccc2F)CC1	nt	nt	nt	nt	nt	-10%
Cc1ccc(NC(=O)c2cc(C)n(-c3cccc(C)c3)c2C)cc1	27%	?	1.5µM*	?	15%	-6%
Clc1ccc(CSc2snnc2-c2ccccc2)c(Cl)c1	?	20%	13µM*	?	?	-1%
CCOc1ccc(NC(=O)c2ccc3c(SCC(=O)O)c4c(nc3c2)CCCC4)cc1	5%	-3%	17µM*	1%	0%	12%
Nc1ccc(N=Nc2ccccc2)c(N)n1	?	12%	17µM*	?	26%	12%
CCOC(=O)C1CCCCN1C(=O)c1oc2c(Cl)cc(C)cc2c1C (centres undefined)	nt	4%	12µM*	-1%	2%	2%
CCCCCCCCCCCCC/C=C/[C@@H](O)C(CO)NC(C)=O (some centres undefined)	2%	nt	nt	nt	nt	nt
CC(C)(CO)NC(=O)CCCOc1ccc(Cl)cc1Cl	10µM*	?	?	11µM*	?	nt
COc1cccc(OCc2nc3ccccc3n2CCOc2ccccc2)c1	3%	nt	?	nt	nt	nt
O=C(NCc1ccccc1Cl)c1cnc2sc(N3CCOCC3)nn2c1=O	nt	nt	-4%	nt	nt	nt
Cc1ccc(-c2cc(-c3ccc(F)cc3)n[nH]2)c(O)c1	nt	4µM*	4.3µM*	?	?	3%
COc1ccc(NC(=O)c2[nH]c(C)c(C(C)=O)c2C)cc1Cl	12%	?	?	6%	17%	-7%
O=C(Nc1ncc(Cc2cccc(Cl)c2)s1)c1cccs1	16%	?	15µM*	4%	?	-11%
Cc1cc(NC(=O)CCS(=O)(=O)c2cc3c4c(c2)CCN4C(=O)CC3)ccc1Br	nt	nt	-2%	nt	nt	nt
CCC(Oc1ccccc1)C(=O)N(CC)CC(=O)NCc1ccc(F)cc1 (centres undefined)	nt	-4%	7%	2%	1%	2%
